The structures appear in SMILES notation. The panel holds about 83,000 compounds, 20% with a hit somewhere; the sample as a whole holds those more often.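 How to read the values: 0–100, growth inhibition (40 = 60% inhibited); 0, no net growth; -100 to 0, cell death (-40 = 40% of starting cells died; -100 = all dead).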 A number with no mark means an inactive call. The source made the active and inactive calls. Rule for the calls: active = growth percent below 10; inactive = the rest.

Experiment in all cases: NCI-60 one-dose screen, 48 h (100 = growth as untreated, 0 = no growth, -100 = all killed)
Assay [1] deals with HCT-15 colon. The note with it: 10 µM unless noted.
In assay [2] the test system is HT29 colon. The note with it: 10 µM unless noted.
Assay [3] concerns SNB-75 CNS. The note with it: 10 µM unless noted.
Assay [4] deals with SNB-19 CNS. The note with it: 10 µM unless noted.
Assay [5] concerns U251 CNS. The note with it: 10 µM unless noted.
In assay [6] the test system is PC-3 prostate. The note with it: 10 µM unless noted.
The subject of assay [7] is SK-MEL-5 melanoma. The note with it: 10 µM unless noted.
Assay [8] concerns UACC-62 melanoma. The note with it: 10 µM unless noted.
Assay [9] has as its system LOX IMVI melanoma. The note with it: 10 µM unless noted.
In assay [10] the test system is SK-MEL-28 melanoma. The note with it: 10 µM unless noted.
The test system of assay [11] is SK-MEL-2 melanoma. The note with it: 10 µM unless noted.
The subject of assay [12] is EKVX NSCLC. The note with it: 10 µM.
Assay [13] concerns SN12C renal. The note with it: 10 µM unless noted.
For assay [14], the system named is UO-31 renal. The note with it: 10 µM unless noted.
Assay [15] has as its system TK-10 renal. The note with it: 10 µM unless noted.
The test system of assay [16] is ACHN renal. The note with it: 10 µM unless noted.
In assay [17] the test system is CAKI-1 renal. The note with it: 10 µM unless noted.
For assay [18], the system named is A498 renal. The note with it: 10 µM unless noted.
In assay [19] the test system is CCRF-CEM leukemia. The note with it: 10 µM.
In assay [20] the test system is MOLT-4 leukemia. The note with it: 10 µM unless noted.

For the molecule `Oc1ccccc1/C=N/N=C/c1c(O)ccc2ccccc12`, the growth in assay [1] was 70.1%; in [2], 100%; in assay [3], 94.2%; in assay [4] it was 99.4%; in assay [5], 93.2%; in [6] it was 83.8%. Also, the growth in assay [7] is 93.1%; in assay [8] it was 84.4%; in assay [9], 85.2%; in assay [10], 101%; in [11], 92.4%; in assay [12], 72.1%. Moreover, the growth was 85.1% in assay [13]; 42.9% in assay [14]; 101% in assay [15]; 80% in assay [16]; 91.6% in [17]; 123% in [18]. For the same molecule, the growth is 7.8% (active) in assay [19] and 57.7% in [20].

For `O=C(Nc1ccc(Cl)cn1)C1(c2ccccc2)CCCCC1`, the growth in assay [1] was 112%; in [2] it was 85.6%; in assay [3] it was 106%; in [4], 106%; in assay [5], 97.5%; in [6], 104%. The growth in [7] was 91.6%; in assay [8] it was 94.4%; in assay [9] it was 101%; in assay [10], 105%; in assay [11], 116%; in assay [12], 96%. Besides, the growth in [13] was 106%; in [14], 181%; in [15] it was 126%; in [16] it was 112%; in assay [17], 120%; in assay [18], 141%. The growth in assay [19] is 14.1%; in [20], 63.3%.

On to `COc1cccc2c1n([O-])c1cccc(OC)c1[n+]2=O`, for which the growth in assay [1] is 87.6%; in [2], 73.5%; in assay [3], 87%; in assay [4], 80.4%; in assay [5] it was 80%; in [6] it was 57.8%. The growth in assay [7] is 72.6%; in [8] it was 84.5%; in assay [9], 64.8%; in [10] it was 72.1%; in assay [11] it was 71.5%; in [12], 45.6%. For the same molecule, the growth is 83.3% in assay [13]; 60.6% in assay [14]; 59.8% in [15]; 72.3% in [16]; 304% in assay [17]; 106% in assay [18]. Also, the growth in [19] is 9.03% (active); in assay [20], 26.3%.

For the molecule `CCOC(=O)C1=C(C(F)(F)F)NC(=S)NC1CN1C(=O)c2ccccc2C1=O` (stereo not given), the growth was 109% in assay [1]; 108% in [2]; 104% in [3]; 112% in assay [4]; 102% in assay [5]; 90.5% in assay [6]. For the same molecule, the growth was 103% in assay [7]; 101% in [8]; 105% in assay [9]; 108% in assay [10]; 100% in assay [11]; 113% in [12]. Besides, the growth in [13] was 105%; in [14], 98.1%; in assay [15] it was 107%; in assay [16] it was 105%; in assay [17], 88.3%; in [18], 133%. Besides, the figures for the growth in assay [19] and in assay [20] were 40.7% and 93.7%, respectively.

Regarding `CCC(CCCN1C(=O)c2ccccc2C1=O)Nc1cc(OC)cc2c(C)ccnc12` (stereo not given), the growth is 91.5% in assay [1]; 100% in assay [2]; 92.2% in assay [3]; 102% in assay [4]; 90.7% in [5]; 89.1% in assay [6]. For the same molecule, the growth in [7] is 85.3%; in assay [8] it was 69.5%; in assay [9], 95.8%; in assay [10], 101%; in assay [11], 87%; in assay [12] it was 84.5%. Besides, the growth is 97.8% in assay [13]; 115% in assay [14]; 120% in assay [15]; 100% in [16]; 75.7% in [17]; 60% in assay [18]. Moreover, the results for the growth in assay [19] and in assay [20] were 105% and 66.3%, respectively.

As for `CC(C)(C)C(=O)CCCCCCCC/C=C/CCCC(O)c1ccco1` (stereo not given), the growth in assay [1] is 118%; in assay [2], 107%; in assay [3], 101%; in [4], 109%; in assay [5] it was 105%; in assay [6], 102%. The growth in [7] is 107%; in [8], 95.2%; in [9] it was 102%; in assay [10], 106%; in assay [11], 105%; in assay [12] it was 102%. Besides, the growth was 110% in [13]; 98.3% in [14]; 105% in assay [15]; 120% in assay [16]; 110% in assay [17]; 109% in assay [18]. The growth in [19] was -44.3% (active); in [20], 76.1%.

In the case of `C/C=C(/C)C(=O)OC1C=C(CO)C(=O)C(OC(=O)C2(C)OC2C)C1C(C)C` (stereo not given), the growth in [1] was -14.5% (active); in assay [2] it was -60.3% (active); in [3], 23.6%; in assay [4], 12.1%; in [5] it was -23.1% (active); in assay [6], -7.66% (active). Further, the growth in assay [7] was -92.8% (active); in assay [8] it was -73.7% (active); in assay [9] it was -83.8% (active); in assay [10] it was -49% (active); in assay [11], -49.7% (active); in assay [12], -11.8% (active). Moreover, the growth in assay [13] was -44.4% (active); in [14], -96.3% (active); in assay [15], -31.8% (active); in [16], -96.8% (active); in assay [17] it was -23.6% (active); in assay [18], 1.46% (active). Moreover, the growth in assay [19] was 1.28% (active); in [20], -3.66% (active).

On to `CCC1(CC)C(OC)NC(Br)=C(C#N)C1(C#N)C(N)=O` (stereo not given), for which the growth is 114% in assay [1]; 105% in assay [2]; 99.3% in assay [3]; 110% in assay [4]; 104% in assay [5]; 107% in assay [6]. Further, the growth in assay [7] is 109%; in [8], 99.5%; in assay [9] it was 101%; in assay [10], 114%; in assay [11], 102%; in assay [12], 103%. Also, the growth in assay [13] was 106%; in assay [14], 85.2%; in [15] it was 118%; in assay [16], 108%; in [17] it was 117%; in assay [18], 114%. Moreover, the growth in assay [19] is 100%; in assay [20] it was 88.4%.

These data come from PubChem BioAssay (NCI).
